Reference: PubChem BioAssay (EPA / NIEHS)
Results filed as inconclusive are left out. The source made the active and inactive calls. Rule for the calls, unless noted: active = hit-call score of the fitted dose curve at least 0.9, where 1 is the maximum; inactive = score below 0.9.

What was measured:
[1] = molecular target: Estrogen receptor (Homo sapiens) (UniProt P03372); assay: ATG_ERa_TRANS: Attagene TRANS-FACTORIAL HepG2 Assay for human Estrogen Receptor alpha (ERa) (AID 2282970; active = hit-call score of the fitted dose curve at least 0.9, where 1 is the maximum); conditions: HepG2 Attagene TRANS ERa GAL4 reporter, mRNA
Outline: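 Signal derives from fluorescence of labelled reporter PCR fragments separated by capillary electrophoresis. HepG2 cells transiently carrying multiple GAL4-UAS reporter units were treated 24 hours, and induction above DMSO baseline was fitted as activity.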

[2] = read-out: Vascular endothelial growth factor receptor 2 (Homo sapiens) (UniProt P35968); assay: BSK_4H_VEGFRII: BioMAP Diversity Plus: 4H Assay for Vascular endothelial growth factor receptor 2 (VEGFR2) Biomarker Activity (AID 2283031); conditions: primary human endothelial cells (HUVEC); actives raise or lower the signal;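 for AC50: cell-surface VEGFR2 protein level quantified by ELISA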
Outline: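 In this multiplexed HUVEC system, biomarker ELISA was performed after 24 h chemical exposure. Parallel SRB staining (TCA fixation, 560 nm) tracked cytotoxicity; DMSO served as baseline.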

[3] = read-out: TIMP metallopeptidase inhibitor 2 (TIMP2), TIMP2 (gene 7077); assay: BSK_KF3CT_TIMP2: BioMAP Diversity Plus: KF3CT Assay for TIMP metallopeptidase inhibitor 2 (TIMP2) Biomarker Activity (AID 2283071); conditions: primary human keratinocytes with fibroblasts; actives raise or lower the signal
Outline: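 Measurements come from ELISA detection of TIMP-2 at 24 hours in a dosed human keratinocyte and foreskin fibroblast co-culture. DMSO serves as negative control and baseline.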

[4] = read-out: C-C motif chemokine 2 (Homo sapiens) (UniProt P13500); assay: BSK_KF3CT_MCP1: BioMAP Diversity Plus: KF3CT Assay for Monocyte Chemoattractant Protein 1 (MCP1/CCL2) Biomarker Activity (AID 2283073); conditions: primary human keratinocytes with fibroblasts; actives raise or lower the signal
Outline: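 Biomarker MCP-1 is measured by ELISA in primary human keratinocytes co-cultured with foreskin fibroblasts, 24 h after chemical treatment; DMSO serves as the negative control and activity baseline.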

[5] = read-out: urokinase plasminogen activator (uPA), PLAU (gene 5328); assay: BSK_KF3CT_uPA: BioMAP Diversity Plus: KF3CT Assay for urokinase plasminogen activator (uPA) Biomarker Activity (AID 2283075); conditions: primary human keratinocytes with fibroblasts; actives raise or lower the signal
Outline: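 Values derive from bidirectional fitting against DMSO controls. Keratinocyte/foreskin fibroblast co-cultures received chemical; 24 h later uPA was detected by ELISA, with SRB total-protein staining in parallel wells for overt cytotoxicity.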

[6] = read-out: CD40, CD40 (gene 958); assay: BSK_LPS_CD40: BioMAP Diversity Plus: LPS Assay for CD40 Biomarker Activity (AID 2283076); conditions: primary human HUVEC with PBMC; actives raise or lower the signal
Outline: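 Using a multiplexed primary human co-culture (umbilical vein endothelium plus PBMC), CD40 was read by ELISA 24 h after dosing, with cytotoxicity tracked by sulforhodamine B staining of parallel cultures and activity fitted bidirectionally versus DMSO.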

[7] = read-out: E-selectin (Homo sapiens) (UniProt P16581); assay: BSK_LPS_Eselectin: BioMAP Diversity Plus: LPS Assay for Eselectin Biomarker Activity (AID 2283077); conditions: primary human HUVEC with PBMC; actives raise or lower the signal
Outline: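 Dose chemical onto LPS-driven HUVEC/PBMC co-culture; after 24 h, run ELISA for E-selectin; fit up- and down-going responses relative to DMSO control.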

[8] = read-out: Interleukin-8 (IL8), CXCL8 (gene 3576); assay: BSK_LPS_IL8: BioMAP Diversity Plus: LPS Assay for Interleukin-8 (IL8) Biomarker Activity (AID 2283078); conditions: primary human HUVEC with PBMC; actives raise or lower the signal
Outline: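 In this LPS system, chemical-treated human umbilical vein endothelium/PBMC co-cultures were harvested at 24 h for IL-8 ELISA.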

[9] = BSK_LPS_SRB: Viability Assessment in the BioMAP Diversity Plus: LPS Assay (AID 2283079); conditions: primary human HUVEC with PBMC;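 note: total protein by sulforhodamine B absorbance as a cytotoxicity measure; measured one day after compound addition; fitted in both directions against DMSO so loss or gain of signal counts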
Outline: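 Cytotoxicity endpoint in human endothelial–PBMC co-culture: 24 h exposure, then SRB (0.1%) staining, 560 nm read.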

[10] = read-out: Monocyte Chemoattractant Protein-1 (MCP1), CCL2 (gene 6347); assay: BSK_LPS_MCP1: BioMAP Diversity Plus: LPS Assay for Monocyte Chemoattractant Protein-1 (MCP1) Biomarker Activity (AID 2283081); conditions: primary human HUVEC with PBMC; actives raise or lower the signal;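 for AC50: co-culture stimulated with LPS; secreted MCP-1 protein quantified by ELISA in culture supernatant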
Outline: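 Values derive from bidirectional fitting against DMSO of ELISA-measured MCP-1 in a human primary endothelial and mononuclear cell co-culture, 24 h after chemical addition under LPS activation.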

[11] = read-out: Macrophage colony-stimulating factor (MCSF), CSF1 (gene 1435); assay: BSK_LPS_MCSF: BioMAP Diversity Plus: LPS Assay for Macrophage colony-stimulating factor (MCSF) Biomarker Activity (AID 2283083); conditions: primary human HUVEC with PBMC; actives raise or lower the signal
Outline: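 Bidirectional fit versus DMSO of ELISA-measured M-CSF in co-cultured human umbilical vein endothelial cells and PBMC, sampled 24 h after dosing.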

[12] = read-out: Tissue Factor, F3 (gene 2152); assay: BSK_LPS_TissueFactor: BioMAP Diversity Plus: LPS Assay for Tissue Factor Biomarker Activity (AID 2283084); conditions: primary human HUVEC with PBMC; actives raise or lower the signal
Outline: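 Read-out: CD142 ELISA, 24 h. System: LPS-driven human endothelial/PBMC co-culture. Analysis: up- or down-signal fitted against DMSO.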

[13] = read-out: Vascular cell adhesion molecule 1 (VCAM1), VCAM1 (gene 7412); assay: BSK_LPS_VCAM1: BioMAP Diversity Plus: LPS Assay for Vascular cell adhesion molecule 1 (VCAM1) Biomarker Activity (AID 2283086); conditions: primary human HUVEC with PBMC; actives raise or lower the signal
Outline: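 Measured by ELISA: VCAM-1 in LPS-activated HUVEC/PBMC co-cultures 24 h after treatment. Values reflect bidirectional fitting with DMSO as baseline.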

[14] = read-out: CD38, CD38 (gene 952); assay: BSK_SAg_CD38: BioMAP Diversity Plus: SAg Assay for CD38 Biomarker Activity (AID 2283087); conditions: primary human HUVEC with PBMC; actives raise or lower the signal
Outline: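 Measures CD38 on a human endothelial/PBMC co-culture driven by SEB and TSST-1, 24 h after compound exposure, using ELISA with fluorescence detection; DMSO defines baseline for bidirectional curve fitting.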

[15] = read-out: CD69, CD69 (gene 969); assay: BSK_SAg_CD69: BioMAP Diversity Plus: SAg Assay for CD69 Biomarker Activity (AID 2283089); conditions: primary human HUVEC with PBMC; actives raise or lower the signal;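 for AC50: cell surface CD69 protein quantified by ELISA with fluorescence detection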
Outline: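 Values derive from bidirectional fitting relative to DMSO vehicle. Cells: umbilical vein endothelium plus peripheral blood mononuclear cells, treated 24 h before fluorescent ELISA for CD69.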

[16] = read-out: Monocyte Chemoattractant Protein-1 (MCP1), CCL2 (gene 6347); assay: BSK_SAg_MCP1: BioMAP Diversity Plus: SAg Assay for Monocyte Chemoattractant Protein-1 (MCP1) Biomarker Activity (AID 2283090); conditions: primary human HUVEC with PBMC; actives raise or lower the signal
Outline: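 Values derive from bidirectional fitting of ELISA-measured MCP1 against DMSO controls. Readings were taken 24 h after dosing human vascular endothelial cells co-cultured with peripheral blood mononuclear cells under superantigen stimulation.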

[17] = read-out: E-selectin (Homo sapiens) (UniProt P16581); assay: BSK_SAg_Eselectin: BioMAP Diversity Plus: SAg Assay for Eselectin Biomarker Activity (AID 2283091); conditions: primary human HUVEC with PBMC; actives raise or lower the signal
Outline: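 Endpoint values derive from bidirectional fitting relative to DMSO, using ELISA-measured E-selectin in a human vascular co-culture (umbilical vein endothelium plus PBMC) sampled 24 h after dosing.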

[18] = read-out: Interleukin-8 (IL8), CXCL8 (gene 3576); assay: BSK_SAg_IL8: BioMAP Diversity Plus: SAg Assay for Interleukin-8 (IL8) Biomarker Activity (AID 2283094); conditions: primary human HUVEC with PBMC; actives raise or lower the signal
Outline: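 Primary human endothelial cells with PBMC, exposed 24 h; IL-8 determined by ELISA, analysed bidirectionally relative to DMSO.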

[19] = read-out: Human Leukocyte Antigen - DR isotype (HLADR), HLA-DRA (gene 3122); assay: BSK_BE3C_HLADR: BioMAP Diversity Plus: BE3C Assay for Human Leukocyte Antigen - DR isotype (HLADR) Biomarker Activity (AID 2283032); conditions: primary human bronchial epithelial cells; actives raise or lower the signal
Outline: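 BioMAP BE3C format: human bronchial epithelium, 24 h compound treatment, ELISA detection of HLA-DR, with bidirectional analysis relative to DMSO.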

[20] = molecular target: Retinoic acid receptor alpha (Homo sapiens) (UniProt P10276); assay: ATG_DR5_RAR_CIS: Attagene CIS-FACTORIAL HepG2 Assay for human Retinoic Acid Receptor Alpha (RARE), DR5 submotif (AID 2282934); conditions: HepG2 Attagene cis-factorial RARE DR5 reporter, mRNA; actives raise or lower the signal
Outline: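 Transfected HepG2 reporter cells are exposed to chemicals for 24 h. Then RNA is extracted and the DR5 element reporter transcript is measured by RT-PCR and capillary electrophoresis, with bidirectional curve fitting relative to DMSO.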

Measured: AC50

Chain of Estrogen receptor (Homo sapiens) (P03372 whole entry, looked up, the tested form may be a part): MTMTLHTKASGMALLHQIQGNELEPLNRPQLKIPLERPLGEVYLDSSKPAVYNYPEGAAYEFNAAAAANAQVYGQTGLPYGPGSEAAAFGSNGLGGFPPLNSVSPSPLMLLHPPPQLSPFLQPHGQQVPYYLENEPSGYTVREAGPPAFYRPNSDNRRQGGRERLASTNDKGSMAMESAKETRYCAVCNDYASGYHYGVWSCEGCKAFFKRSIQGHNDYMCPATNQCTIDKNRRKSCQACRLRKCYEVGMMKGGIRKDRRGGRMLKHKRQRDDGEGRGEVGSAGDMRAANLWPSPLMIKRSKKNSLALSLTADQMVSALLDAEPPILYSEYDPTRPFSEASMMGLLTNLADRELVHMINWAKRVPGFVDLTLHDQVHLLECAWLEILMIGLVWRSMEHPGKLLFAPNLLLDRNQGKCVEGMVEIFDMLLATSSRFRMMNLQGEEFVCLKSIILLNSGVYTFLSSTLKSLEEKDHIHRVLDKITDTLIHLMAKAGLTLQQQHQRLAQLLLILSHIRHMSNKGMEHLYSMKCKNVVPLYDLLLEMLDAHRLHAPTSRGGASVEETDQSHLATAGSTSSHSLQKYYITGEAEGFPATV
Chain of E-selectin (Homo sapiens) (P16581 whole entry, looked up): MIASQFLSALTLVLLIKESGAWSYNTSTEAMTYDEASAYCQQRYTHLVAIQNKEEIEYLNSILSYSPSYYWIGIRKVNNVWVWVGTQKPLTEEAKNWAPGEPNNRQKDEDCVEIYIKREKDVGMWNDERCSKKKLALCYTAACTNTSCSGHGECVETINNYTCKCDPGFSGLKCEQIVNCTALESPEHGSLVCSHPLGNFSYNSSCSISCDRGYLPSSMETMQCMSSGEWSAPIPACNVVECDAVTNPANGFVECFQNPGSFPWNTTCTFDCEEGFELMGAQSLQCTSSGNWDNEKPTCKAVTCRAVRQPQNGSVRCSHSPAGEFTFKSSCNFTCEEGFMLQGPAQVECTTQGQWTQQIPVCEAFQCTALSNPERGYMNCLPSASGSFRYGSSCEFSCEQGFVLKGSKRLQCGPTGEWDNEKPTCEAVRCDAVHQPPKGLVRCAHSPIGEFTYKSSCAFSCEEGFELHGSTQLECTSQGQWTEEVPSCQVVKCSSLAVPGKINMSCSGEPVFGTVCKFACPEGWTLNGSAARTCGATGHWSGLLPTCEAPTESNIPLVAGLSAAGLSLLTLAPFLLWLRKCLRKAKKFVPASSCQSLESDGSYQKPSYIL
Chain of Retinoic acid receptor alpha (Homo sapiens) (P10276 whole entry, looked up): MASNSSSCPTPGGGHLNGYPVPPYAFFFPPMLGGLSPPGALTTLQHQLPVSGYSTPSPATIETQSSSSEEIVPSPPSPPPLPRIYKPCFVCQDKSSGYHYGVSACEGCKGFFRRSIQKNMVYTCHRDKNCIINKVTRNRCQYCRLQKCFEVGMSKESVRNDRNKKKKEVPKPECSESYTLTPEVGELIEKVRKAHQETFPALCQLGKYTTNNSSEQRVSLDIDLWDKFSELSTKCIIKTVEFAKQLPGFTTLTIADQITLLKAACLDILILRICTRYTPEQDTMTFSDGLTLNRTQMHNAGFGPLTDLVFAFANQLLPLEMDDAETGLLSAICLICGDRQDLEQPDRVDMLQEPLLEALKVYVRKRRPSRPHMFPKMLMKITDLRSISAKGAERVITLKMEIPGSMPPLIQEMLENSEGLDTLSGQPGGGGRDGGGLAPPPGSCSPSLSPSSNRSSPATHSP

O=C1C(Cl)=C(Cl)C(=O)C(Cl)=C1Cl
inactive: [1]
active: [2] 34.3 µM | [3] 12.1 µM | [4] 10.1 µM | [5] 28.5 µM | [6] 15.1 µM | [7] 30.2 µM | [8] 29 µM | [9] 32.2 µM | [10] 30.8 µM | [11] 25.2 µM | [12] 30.1 µM | [13] 16.2 µM | [14] 28.5 µM | [15] 27.3 µM | [16] 37.9 µM | [17] 25.9 µM | [18] 28 µM

CCCCCCCCCCCC#N
active: [2] 20.6 µM | [6] 30.8 µM | [7] 31.5 µM | [8] 29 µM | [11] 38 µM | [12] 24.1 µM | [13] 33.6 µM | [14] 35.6 µM | [15] 33.7 µM | [16] 33 µM | [17] 31.3 µM | [18] 32.7 µM
inactive: [19] | [3] | [4] | [5] | [9] | [10]

CN1C(=O)CCS(=O)(=O)C1c1ccc(Cl)cc1 (configuration not stated)
inactive: [20]

CCCCNP(N)(N)=S
inactive: [1]

ClCCCCCCCl
inactive: [20]

CCCCOP(=O)(O)OCCCC
inactive: [1]

C=C(Cl)Cl
inactive: [1]

N#CCNCC#N
inactive: [1]

COc1cc(OC)c(OC)cc1C=O
inactive: [1]

CCCOC(=O)c1ccccc1C(=O)OCCC
active: [1] 33.7 µM | [19] 0.274 µM | [11] 7.39 µM | [16] 20 µM
not listed: [20]
inactive: all other assays above
